High-throughput results as filed in PubChem.
An excerpt weighted towards active compounds, which were near 19% of everything screened.
IL1B secr inh: blocks inflammasome-driven IL-1 beta release. activity change, % at 57.5 µM. THP-1 LPS/ATP IL-1B secretion, AlphaLISA, 16 h; active compounds read low. 360,000 compounds, 4.7% hits; in the data active means activity change below about -50%; inconclusive means mostly about -30% to -49%
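Secreted IL-1B measured by AlphaLISA bead assay after 16 h compound exposure of THP-1 cells; compounds (final up to 57.5 uM) added 1 h before LPS (250 ng/mL) and ATP (1.25 mM) stimulation; lower signal means less secretion.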
TDP1 cell noCPT: qHTS for Inhibitors of human tyrosyl-DNA phosphodiesterase 1 (TDP1): qHTS in cells in absence of CPT; 420,000 compounds, 15% hits; Potency, µM (doses to about 46.2 µM), most hits filed as inhibitors; DT40 Tdp1-/- hTDP1 cells, no CPT, ATP luminescence, 48 h; further: nearly all actives have a fitted effect of over 55% in size
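DT40 Tdp1-/-;hTDP1 cells, no CPT (DMSO vehicle only), 400 cells/well; compounds pin-transferred; ≥48 hr, 37 °C; CellTiter-Glo 30 min RT dark, luminescence read.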
Chronic BCR inh: chronic active BCR signaling inhibition; AID 493014; 340,000 compounds, 0.05% hits; Potency, µM (highest dose often 46.1 µM), most hits filed as inhibitors; ABC-DLBCL IkBa-CBG/CBR reporter, luminescence ratio, 4 h; active means well fitted inhibition curve with a large enough effect in the signal ratio, with a control signal flat, not every such curve was filed as active; inconclusive means small, poorly fitted or top-dose-only effect, or effect the other way, or a change in a side signal; the % refers to the signal ratio
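Compounds up to 46 uM were incubated four hours with TMD8 cells whose green CBG68 luciferase is fused to IkappaBalpha; red CBR luminescence normalised the signal, and concentration-effect curves were fitted to fusion, red and ratio data.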
SW480 rerep: induces DNA re-replication in SW480 colon adenocarcinoma cells; 340,000 compounds, 1.8% hits; Potency, µM (titrated, usually from 46.1 µM), hits mostly activators; SW480 DNA re-replication, Hoechst DNA content imaging, 48 h; AID 624297; further: nearly all actives have a fitted effect of over 55% in size
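Cells (250 per well) received 23 nL compound or DMSO by pin tool and were kept 48 hr at 37 C, 5% CO2. Nuclei were then stained with Hoechst for 40 min and scanned for DNA content.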
DT40 TDP1 CPT: growth inhibition of DT40 Tdp1-/-;hTDP1 cells with camptothecin (screen for TDP1 inhibitors) | chicken DT40 Tdp1-/-;hTDP1 cells + 20 nM CPT, ATP luminescence, 48 h | Potency, µM (top dose mostly 46.2 µM), most hits filed as inhibitors | 420,000 compounds, 12% hits | AID 686979; further: nearly all actives have a fitted effect of over 55% in size
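Cell growth measured by CellTiter-Glo luminescence after a minimum 48 h, 37 C compound exposure with 20 nM CPT in Tdp1-knockout DT40 cells stably expressing hTDP1, seeded 400/well; qHTS titration format.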
MCF10A rereplic: induces DNA re-replication in MCF 10a normal breast cells; 350,000 compounds, 2.9% hits; Potency, µM (doses to about 46.1 µM), actives largely listed as activators; MCF 10A DNA re-replication, Hoechst nuclear intensity, 48 h; AID 624296; further: nearly all actives have a fitted effect of over 50% in size
Hits are given with their value; - = inactive; ? = inconclusive; . = no result given; [ ] = remark or other dose. Unless noted, the call rests on the fitted dose curve; in most records, active means well fitted curve in the direction sought with a large enough effect; inconclusive means small, poorly fitted or top-dose-only effect, or another doubt; inactive means no such curve, though single readings can be large; an effect the other way counts as inactive or inconclusive.

SMILES	IL1B secr inh	TDP1 cell noCPT	Chronic BCR inh	SW480 rerep	DT40 TDP1 CPT	MCF10A rereplic
Cc1ccc(S(=O)(=O)c2cn(Cc3ccc(F)cc3)c3cc(F)c(F)cc3c2=O)cc1	.	-	.	.	-	.
CC(C)c1ccc(NC(=O)CN2C(=O)COc3ccc(S(=O)(=O)N4CCCCCC4)cc32)cc1	.	3.66µM	.	.	2.59µM	.
COc1ccc(Cl)cc1NC(=O)C(C)N(C)Cc1ccc(C(F)(F)F)cc1 (stereo unspecified)	-	-	-	-	-	?
COc1ccc(C(=O)/C=C/C(=O)N(Cc2ccc3c(c2)OCO3)C(C(=O)NC2CCCCC2)c2ccncc2)c(O)c1 (stereo unspecified)	?	23µM	?	?	?	?
COC(=O)c1ccc2c(=O)n(C3CCCCC3)c(SCC#N)nc2c1	-	23.1µM	-	-	11.6µM	-
Cn1c2ccccc2c2c(C(=O)N3CCN(c4cccc(C(F)(F)F)c4)CC3)cn(C3CCCCC3)c(=O)c21	.	16µM	.	.	?	.
CC(=O)Nc1ccc(OCC(=O)N2CCC(Cc3ccccc3)CC2)cc1	-53	-	-	-	-	-
COc1cccc(C(=O)NC2CCCC2)c1	-	-	-	-	-	-
Cc1ccc(N(Cc2ccccc2)C(=O)c2cc(S(=O)(=O)N3CCOCC3)ccc2F)cc1	-	7.3µM	-	-	18µM	-
C[C@H](CO)N1C[C@H](C)[C@@H](CN(C)C(=O)Nc2ccc(C(F)(F)F)cc2)Oc2ccc(NC(=O)Cn3cnnn3)cc2C1=O	-	-	-	-	-	-
COc1ccccc1S(=O)(=O)Cc1ccc(C(=O)NCc2ccc(Cl)cc2)o1	.	18µM	.	.	?	.
CCCCc1ccc(C(=O)Nc2ccc3nc(N4CCN(CC)CC4)cc(C)c3c2)cc1	.	2.91µM	.	.	3.66µM	.
c1cc2c(cc1C1CCCCC1)c1c3n2CCN[C@H]3CCC1	.	11µM	.	.	11µM	.
CCCC(C)c1nnc(NC(=O)C2CCCO2)s1 (stereo unspecified)	-	-	-	21µM	-	5.2µM
Cc1cccc(C)c1NC(=O)C(c1ccc(-c2ccccc2)cc1)n1c(=O)c(-c2cc3ccccc3[nH]2)nc2ccccc21 (stereo unspecified)	-	?	.	.	?	.
CCOC(=O)c1ccc(NC(=O)c2nc[nH]c2C(=O)NCC(=O)OC(C)(C)C)cc1	-	-	?	-	?	-
O=S(=O)(c1c(Cl)cc(Br)cc1Cl)N1CCN(C(=S)NC2CC2)CC1	-84.6	?	-	-	?	?
COc1ccc(/C=C2\Sc3ccc(C(=O)NCCN4CCCCCC4)cc3N(C)C2=O)cc1	-	23µM	-	-	?	?
Cc1ccc(CNC(=O)CN2C(=O)CCn3nc(-c4ccccc4)cc32)cc1	.	-	.	.	-	.
O=C(NCCCN1CCOCC1)c1ccc2c(c1)N(Cc1ccccc1)C(=O)c1ccccc1S2=O (stereo unspecified)	-	-	-	?	?	-
CNC(=S)N1CCc2cc(OC)c(OC)cc2C1	-	-	-	-	-	-
NC(=O)c1ccc(-c2nnc(Nc3ccc(S(N)(=O)=O)cc3)c3ccccc23)cc1	-	?	?	-	?	-
COC(=O)c1ccc(C2Nc3c(C)cccc3-c3cc(C)nn32)cc1 (stereo unspecified)	.	16µM	.	.	?	.
Cc1ccc2ncc(C(=O)NCc3ccccc3Cl)c(=O)n2c1	.	-	.	.	-	.
CS(=O)(=O)Nc1cccc(C2=NN(C(=O)c3ccc(F)cc3)C(c3cccs3)C2)c1 (stereo unspecified)	-	?	?	-	?	?
SMILES	IL1B secr inh	TDP1 cell noCPT	Chronic BCR inh	SW480 rerep	DT40 TDP1 CPT	MCF10A rereplic
COc1ccc(Cn2cc(F)c(=O)n(C)c2=O)cc1[N+](=O)[O-]	-	-	-	-	-	-
COc1ccc(C(=O)Nc2ccc3oc(-c4cccc(F)c4)nc3c2)cc1OC	-	?	-	-	?	-
CCc1cc(=O)oc2cc3occ(-c4ccc(OC)c(F)c4)c3cc12	-	2.06µM	-	?	4.61µM	2.31µM
COc1cc(C(CCN2CCCC(C)C2)c2c(OC)cc(OC)c3c2OC(=O)CC3c2ccc(N(C)C)cc2)cc(OC)c1OC (stereo unspecified)	-110.6	?	-	-	?	-
CC1CC(C)(C)Nc2ccc(N=O)cc21 (stereo unspecified)	-105.3	1.84µM	?	2.31µM	2.31µM	23.1µM
Cc1ccc2cc(CN(Cc3nnnn3Cc3ccco3)CC3CCCO3)c(=O)[nH]c2c1C (stereo unspecified)	-	?	-	-	?	-
CSc1ccc(/C=C2/C(C)=C(CC(=O)O)c3cc(F)ccc32)cc1	.	-	.	.	-	.
O=C(/C=C/c1ccccc1)OCCCCN=C1NS(=O)(=O)c2ccccc21	-	26µM	-	-	9.2µM	-
CCC(C(=O)N1CCOCC1)n1nc(C)n2c(cc3cc(C)ccc32)c1=O (stereo unspecified)	-	-	?	-	-	-
O=c1[nH][nH]c2c1[C@H](CCc1cccc(Cl)c1)O[C@H](C1CCCC1)C2	-	?	.	.	?	.
CCc1cc2c(N3CCN(C(=O)c4ccco4)CC3)ncnc2s1	-	?	-	-	?	-
COc1ccc(CN2CCN(C(=O)c3cccc4ccccc34)CC2)cc1OC	-	-	-	6.51µM	-	0.651µM
CC(=O)c1c(C)n([O-])c2cc(F)c(F)cc2[n+]1=O	-100	-	-	?	?	?
O=C(Cc1cccs1)N[C@@H]1C(=O)N2C(C(=O)[O-])=C(C[n+]3ccccc3)CS[C@H]12	.	-	.	.	-	.
Nc1ccc(C(=O)NCCCSc2ccccc2)cc1[N+](=O)[O-]	-	?	?	-	?	-
Cc1ccc(C)c(C(=O)CSc2nc3cc(C(=O)NC4CCCC4)ccc3c(=O)n2CC2CCCO2)c1 (stereo unspecified)	.	8.2µM	.	.	18.4µM	.
COc1ccc(CC(=O)Nc2cccc(SC)c2)cc1OC	-	9.2µM	?	-	12µM	-
CC(=O)OC1CCC2(C)C(CCC3C2CC(=O)C2(C)C3CC(C3CCCC3=O)C2C(C)=O)C1 (stereo unspecified)	-	?	.	-	-	-
COc1cc(/C=N/Nc2snc(SC)c2C#N)ccc1O	-	3.2µM	?	?	4µM	-
COc1cc2c(=O)c(S(=O)(=O)c3ccc(C)cc3)cn(Cc3cccc(C)c3)c2cc1OC	.	16µM	.	.	16µM	.
CCCC(=O)N(CCN1CCOCC1)c1nc2c(F)cc(F)cc2s1	-	-	-	?	-	-
